Assay results as given in publication PMC4336329 (PLoS ONE, 2015).
The campaign covered roughly 310,000 compounds. About 14,000 (4.5%) showed an effect of 50% or more. The effect is printed as a negative number. For the sample, strong results were picked, then their nearest neighbours and some compounds at random.

The compounds below were run against human ether-à-go-go-related gene (hERG) potassium channel (human, UniProt Q12809) (assay: primary screen, population patch clamp on CHO cells stably expressing hERG; higher = less effect of the substance).
Chain of human ether-à-go-go-related gene (hERG) potassium channel (Q12809 whole entry, looked up): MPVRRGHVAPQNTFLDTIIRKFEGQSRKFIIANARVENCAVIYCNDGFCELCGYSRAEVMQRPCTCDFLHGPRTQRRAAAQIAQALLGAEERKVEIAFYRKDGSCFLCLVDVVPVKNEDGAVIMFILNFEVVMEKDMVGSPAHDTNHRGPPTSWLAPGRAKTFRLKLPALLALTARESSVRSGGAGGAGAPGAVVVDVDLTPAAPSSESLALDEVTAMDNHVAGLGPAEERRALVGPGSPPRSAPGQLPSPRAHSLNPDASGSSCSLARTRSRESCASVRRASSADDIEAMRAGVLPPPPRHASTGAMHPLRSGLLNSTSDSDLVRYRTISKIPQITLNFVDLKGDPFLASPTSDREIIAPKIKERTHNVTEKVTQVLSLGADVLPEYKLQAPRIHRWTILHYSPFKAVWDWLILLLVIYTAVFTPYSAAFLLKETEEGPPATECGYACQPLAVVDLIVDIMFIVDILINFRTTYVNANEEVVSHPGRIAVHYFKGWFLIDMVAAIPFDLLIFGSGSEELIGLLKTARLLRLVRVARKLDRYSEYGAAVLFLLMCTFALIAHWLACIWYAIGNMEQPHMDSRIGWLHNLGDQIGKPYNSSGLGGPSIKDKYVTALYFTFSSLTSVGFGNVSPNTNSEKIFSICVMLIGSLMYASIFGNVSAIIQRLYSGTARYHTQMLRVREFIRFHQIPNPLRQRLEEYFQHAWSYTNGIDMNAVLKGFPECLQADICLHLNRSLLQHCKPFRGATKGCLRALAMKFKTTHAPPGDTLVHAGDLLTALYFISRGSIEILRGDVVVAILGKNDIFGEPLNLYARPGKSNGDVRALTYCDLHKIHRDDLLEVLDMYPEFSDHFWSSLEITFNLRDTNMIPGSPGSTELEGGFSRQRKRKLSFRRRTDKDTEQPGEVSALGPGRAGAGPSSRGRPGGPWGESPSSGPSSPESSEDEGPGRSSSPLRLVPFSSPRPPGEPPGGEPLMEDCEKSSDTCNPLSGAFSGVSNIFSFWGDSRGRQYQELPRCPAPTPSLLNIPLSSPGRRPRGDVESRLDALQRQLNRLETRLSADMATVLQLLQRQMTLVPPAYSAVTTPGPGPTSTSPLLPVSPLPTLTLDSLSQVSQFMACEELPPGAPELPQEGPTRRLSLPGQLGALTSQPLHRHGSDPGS
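Also: peak tail current of the secondary pulse compared with the same well before compound.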

Row | SMILES | hERG current change (%, negative = inhibition) at 10uM [%]
1 | CCCCc1nc2ccccc2c(C(=O)O)c1C | 7.29
2 | COc1ccc(C(=O)NC2CC2)cc1OC1CCN(Cc2ccccc2F)CC1 | -78
3 | O=c1c2ccccc2n(Cc2ccc(Cl)cc2)c(=O)n1Cc1ccco1 | 4.77
4 | COc1cccc(NC(=O)c2cccc(OC)c2OC)c1 | -0.56
5 | CSc1ccccc1NC(=O)CN1CCN(Cc2ccccc2)CC1 | -66.3
6 | Cc1cccc(N2CCN(C(=O)Cn3nc(C)n4cccc4c3=O)CC2C)c1 (centres unmarked) | 1.19
7 | CCCNS(=O)(=O)c1ccc(OCC(=O)NCc2ccc3c(c2)OCO3)cc1 | -23.8
8 | O=C(/C=C/c1ccco1)N1CCN(S(=O)(=O)/C=C/c2ccccc2)CC1 | -45
9 | C=CCn1c(SC2CCOC2=O)nc2sc(CC)cc2c1=O (centres unmarked) | -65.4
10 | Cc1cc(C)cc(NC(=O)CSc2nc3nc(C)cc(C)n3n2)c1 | -50.2
11 | O=C(c1ccco1)N1CCN(c2nc(-c3ccc(F)cc3)cs2)CC1 | -34.9
12 | COCOc1cc(O)c(C(=O)/C=C/c2ccccc2)c(OCOC)c1 | 4.67
13 | CC(O)c1c(OCc2ccccc2)ncnc1OCc1ccccc1 (centres unmarked) | -15.5
14 | Cc1cccc2sc(N(CCCN(C)C)C(=O)c3nc4ccccc4s3)nc12.Cl | 4.2
15 | CC(=O)NCCC(=O)N1CCCC(C(=O)c2ccc3c4c(cccc24)CC3)C1 (centres unmarked) | -18.5
16 | Cc1cccc(OCC(=O)N2CCOCC2)c1 | 15.5
17 | Cc1cnc(C(=O)Nc2ccc(F)cc2)cn1 | -0.2
18 | CS(=O)(=O)N1CCC(C(=O)N2CCC(Cc3ccccc3)CC2)CC1 | -15.1
19 | O=C(C1CCCN(S(=O)(=O)c2ccccc2)C1)N1CCN(c2ccc(F)cc2)CC1 (centres unmarked) | -75.7
20 | Cc1cc(N2CCCC2)nc(-c2ccccc2O)n1 | -1.15
21 | CCOc1cc(CNCc2ccccn2)cc(Cl)c1OCC.Cl | -0.796
22 | O=S(=O)(c1ccsc1)N1CC=C(c2ccccc2)CC1 | 15.7
23 | O=C(CN1CCN(c2ccc(F)cc2)CC1)N1CCOCC1 | 12.9
24 | O=C(Nc1cccnc1)c1ccc([N+](=O)[O-])s1 | -20.1
25 | O=C(NCc1cccnc1)/C(=C/c1ccc(-c2cccc(Cl)c2)o1)S(=O)(=O)c1ccccc1 | -26.2
26 | O=C(NCc1ccc2c(c1)OCO2)c1cc2ccccc2oc1=O | 12
